Activity calls are given as the source filed them. Unless noted, no rule for the calls is given here.
Tests used:
[1] = compound effects on lung adenocarcinoma cell viability – A549, calcein-AM fluorescence, 48 h, basal, profiling panel (AID 1162); conditions: higher = more signal; also: test concentration not given here
[2] = compound effects on differentiated 3T3-L1 adipocyte viability – cell-based, 3T3-L1 adipocytes, calcein-AM fluorescence, 48 h, basal, profiling panel (AID 1163); conditions: 3T3-L1 adipocytes viability, higher = more signal; also: test concentration not given here
[3] = compound effects on hepatocellular carcinoma cell viability – HepG2, calcein-AM fluorescence, 48 h, basal, profiling panel (AID 1164); conditions: higher = more signal; also: test concentration not given here
[4] = compound effects on multiple myeloma cell viability – MM1S, calcein-AM fluorescence, 48 h, basal, profiling panel (AID 1165); conditions: higher = more signal; also: test concentration not given here
[5] = calcein-AM signal in unstimulated myeloma cells – cell-based, calcein-AM fluorescence, 48 h, PK04 Diversity Set, profiling panel (AID 1166); conditions: RPMI8226 myeloma viability, higher = more signal;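 also: cells grown under basal conditions without added stimulus; test concentration not given here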
[6] = JC-1 mitochondrial signal, unstimulated HepG2 cells – cell-based, JC-1 fluorescence, 24 h, 100 nL compound, profiling panel (AID 1167); conditions: HepG2 mitochondrial potential, higher = more signal; also: test concentration not given here
[7] = JC-1 mitochondrial signal, unstimulated adipocytes – cell-based, JC-1 fluorescence, 3T3-L1 adipocytes, 24 h, 100 nL compound, profiling panel (AID 1168); conditions: JC-1 mitochondrial fluorescence, higher = more signal, called active from +8 up or from −8 down; also: test concentration not given here
[8] = JC-1 mitochondrial signal, unstimulated myeloma cells – cell-based, JC-1 fluorescence, RPMI8226, 24 h, 100 nL compound, profiling panel (AID 1169); conditions: JC-1 mitochondrial potential fluorescence, higher = more signal; also: test concentration not given here
[9] = JC-1 mitochondrial signal, unstimulated MM1S myeloma – cell-based, JC-1 fluorescence, 24 h, 100 nL compound, profiling panel (AID 1170); conditions: MM1S mitochondrial potential, higher = more signal; also: test concentration not given here
[10] = resazurin metabolic signal in A549 cells – cell-based, resazurin fluorescence, 24 h, PK04 Diversity Set, profiling panel (AID 1171); conditions: A549 viability, higher = more signal, called active from +8 up or from −8 down; also: test concentration not given here
[11] = resazurin metabolic signal in HepG2 cells – cell-based, resazurin fluorescence, 24 h, PK04 Diversity Set, profiling panel (AID 1172); conditions: HepG2 viability, higher = more signal; also: test concentration not given here
[12] = budding yeast growth changes without added modifier – OD600, strain BY4716, 24 h, basal condition, primary screen (AID 1173); conditions: S. cerevisiae BY4716 growth, OD600, 24 h; higher = more signal, called active from +8 up or from −8 down
[13] = viability profiling in MM1S myeloma cells – cell-based, resazurin fluorescence, basal, 24 h, PK04 Diversity Set, profiling panel (AID 1174); conditions: higher = more signal, called active from +8 up or from −8 down; also: test concentration not given here
[14] = biological target: Dihydroorotate dehydrogenase (quinone), mitochondrial (Plasmodium falciparum (isolate 3D7)) (UniProt Q08210); assay: inhibition of P. falciparum DHODH – biochemical, C-terminal His tag, absorbance 600 nm, primary screen (AID 1175); conditions: PfDHODH enzyme, DCIP absorbance 600 nm; higher = more signal, called active from +8 up or from −8 down;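 also: recombinant parasite enzyme with a five histidine tag at its C terminus; test concentration not given here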
[15] = inhibition of PAO1 biofilm formation – strain PAO1, LB-PBS medium, absorbance 600 nm, primary screen (AID 1176); also: test concentration not given here; conditions: P. aeruginosa PAO1 growth/biofilm, A600, 12 h; higher = more signal
[16] = growth modulation of vineyard yeast isolate – strain RM11-1a, OD600, basal, 24 h, primary screen (AID 1177);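 also: cultures grown under basal conditions with no added stressor; test concentration not given here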; conditions: S. cerevisiae RM11-1a growth, OD600, 24 h; higher = more signal, called active from +8 up or from −8 down
[17] = growth of efflux-deficient E. coli DRC39 – strain DRC39, OD650, 24 h, E. coli filamentation inducers, primary screen (AID 1178);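 also: growth measured as culture turbidity by optical density at 650 nm; test concentration not given here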; conditions: E. coli DRC39 acrAB, higher = more signal, called active from +8 up or from −8 down
[18] = growth of efflux-deficient E. coli DRC39 – strain DRC39, OD650, 48 h, E. coli filamentation inducers, primary screen (AID 1179);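 also: screen aims at cell division blockers that make cells filament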; conditions: E. coli DRC39 delta-acrAB growth, higher = more signal, called active from +8 up or from −8 down
[19] = viability profiling in RPMI8226 myeloma cells – cell-based, resazurin fluorescence, basal, 24 h, PK04 Diversity Set, profiling panel (AID 1180); conditions: higher = more signal;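 also: RPMI8826 multiple myeloma cell line at 5000 cells per well; test concentration not given here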
[20] = biological target: E3 ubiquitin-protein ligase XIAP (Homo sapiens) (UniProt P98170); assay: small molecules binding XIAP protein – biophysical, small-molecule microarray, fluorescence 635 nm, primary screen (AID 1181); conditions: higher = more signal;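 also: score merges 667 nm emission and signal to noise over triplicate slides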
Sequence of E3 ubiquitin-protein ligase XIAP (Homo sapiens) (P98170 whole entry, looked up): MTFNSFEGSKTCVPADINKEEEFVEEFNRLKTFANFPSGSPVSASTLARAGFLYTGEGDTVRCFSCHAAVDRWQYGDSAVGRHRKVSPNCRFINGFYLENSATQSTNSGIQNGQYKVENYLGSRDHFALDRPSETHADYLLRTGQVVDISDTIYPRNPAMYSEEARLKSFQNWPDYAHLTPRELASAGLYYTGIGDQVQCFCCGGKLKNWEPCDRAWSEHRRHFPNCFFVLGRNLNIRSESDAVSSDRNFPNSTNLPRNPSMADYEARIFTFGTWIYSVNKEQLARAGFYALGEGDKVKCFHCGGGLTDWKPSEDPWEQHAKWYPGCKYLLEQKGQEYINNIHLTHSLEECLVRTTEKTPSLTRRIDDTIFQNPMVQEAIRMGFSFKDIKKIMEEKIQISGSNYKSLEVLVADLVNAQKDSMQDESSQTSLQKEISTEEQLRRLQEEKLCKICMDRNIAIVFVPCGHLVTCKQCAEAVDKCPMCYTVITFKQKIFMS

Sequence of Dihydroorotate dehydrogenase (quinone), mitochondrial (Plasmodium falciparum (isolate 3D7)) (Q08210 whole entry, looked up): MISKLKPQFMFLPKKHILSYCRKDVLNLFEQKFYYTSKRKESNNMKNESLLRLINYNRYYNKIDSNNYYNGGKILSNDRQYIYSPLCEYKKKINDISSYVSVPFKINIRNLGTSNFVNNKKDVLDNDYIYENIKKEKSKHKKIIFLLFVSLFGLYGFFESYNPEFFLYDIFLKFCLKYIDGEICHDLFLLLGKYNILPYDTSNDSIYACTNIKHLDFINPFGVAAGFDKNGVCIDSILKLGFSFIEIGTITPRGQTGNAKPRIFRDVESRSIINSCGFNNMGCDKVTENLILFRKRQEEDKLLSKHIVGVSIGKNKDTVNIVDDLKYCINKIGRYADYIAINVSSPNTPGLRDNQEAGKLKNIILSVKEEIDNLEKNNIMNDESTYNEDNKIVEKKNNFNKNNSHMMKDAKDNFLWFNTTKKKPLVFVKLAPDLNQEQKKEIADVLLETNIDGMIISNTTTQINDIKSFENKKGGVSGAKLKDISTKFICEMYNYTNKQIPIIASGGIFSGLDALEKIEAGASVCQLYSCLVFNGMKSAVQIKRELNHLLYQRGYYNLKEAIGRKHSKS

Row | Structure (SMILES) | z-score [1] | z-score [2] | z-score [3] | z-score [4] | z-score [5] | z-score [6] | z-score [7] | z-score [8] | z-score [9] | z-score [10] | z-score [11] | z-score [12] | z-score [13] | composite z-score [14] | z-score [15] | z-score [16] | z-score [17] | z-score [18] | z-score [19] | composite z-score [20]
1 | CC(C)N1CC=CC23O[C@@H]4/C=C\CCCOC(=O)C4[C@H]2C(=O)N(C(C)CO)[C@@H]3C1=O (stereo not given in full) | 0.0513 | 0.512 | -0.145 | 0.967 | 0.629 | 0.412 | -1.54 (inactive) | 0.0317 | -1.08 | 0.753 (inactive) | 0.876 | -1.69 (inactive) | 0.832 (inactive) | -0.555 (inactive) | 0.0126 (inactive) | 0.14 (inactive) | 1.1 (inactive) | 0.906 (inactive) | 0.734 | -0.102
2 | COc1cc(Cc2cc3c(c(-c4ccccc4)n2)[Si](C(C)C)(C(C)C)OC3)cc(OC)c1OC | 0.24 | 0.609 | -0.305 | -0.537 | -0.189 | -0.591 | 0.323 (inactive) | 0.138 | 0.382 | 0.534 (inactive) | 0.233 | 0.299 (inactive) | 1.03 (inactive) | 0.021 (inactive) | -0.133 (inactive) | -0.776 (inactive) | 1.13 (inactive) | 0.405 (inactive) | 0.542 | -0.305
3 | CCCNC(=O)[C@@]1(Sc2ccc(C)cc2)CC(=O)N(Cc2cc(C(F)(F)F)cc(C(F)(F)F)c2)[C@@H]1c1ccc(CO)cc1 | -0.259 | 1.2 | -0.609 | -0.254 | -0.312 | -0.537 | 0.196 (inactive) | 0.293 | -0.765 | 0.149 (inactive) | -0.258 | -0.265 (inactive) | 0.905 (inactive) | -0.756 (inactive) | 0.366 (inactive) | -0.977 (inactive) | 0.484 (inactive) | -0.0429 (inactive) | 0.18 | -0.127
4 | COc1ccc(NN2C(C(O)c3ccccc3)C=CC3C(=O)N(C4CCCCC4)C(=O)C32)cc1 (stereo not given) | -0.408 | -0.503 | 0.0544 | -1.37 | -1.82 | -0.536 | 0.0258 (inactive) | -0.335 | -0.253 | 1.67 (inactive) | -0.403 | 0.047 (inactive) | -0.0925 (inactive) | -0.638 (inactive) | 0.505 (inactive) | 1.5 (inactive) | -0.0187 (inactive) | 0.0413 (inactive) | 0.0134 | 0.0348
5 | C=C[C@H](C)[C@@H](OC(=O)Nc1ccc(SC)cc1)c1ccc(OCCO)cc1 | -0.305 | -0.0489 | -0.232 | -1.69 | -1.81 | -3.37 | -0.168 (inactive) | -0.639 | -0.114 | -0.505 (inactive) | -1.01 | -0.773 (inactive) | -0.715 (inactive) | 0.918 (inactive) | 0.696 (inactive) | 1.08 (inactive) | -1.55 (inactive) | -1.71 (inactive) | -0.894 | -0.208
6 | C=CC[C@]1(C(=O)NCC(O)CO)N=C(c2ccc(OCCCO)cc2)O[C@H]1c1ccccc1CN=[N+]=[N-] (stereo not given in full) | 0.444 | -0.0459 | 1.31 | -0.22 | -0.365 | 1.28 | -0.451 (inactive) | -0.427 | -0.825 | -0.389 (inactive) | -0.766 | -0.432 (inactive) | -1.51 (inactive) | -0.0887 (inactive) | 1.27 (inactive) | 0.244 (inactive) | -0.363 (inactive) | 0.196 (inactive) | -0.566 | -0.0136
7 | C=CCC(OC(C)=O)[C@@H]1[C@@H](N(Cc2ccc(-c3ccccc3)cc2)C(=O)Cc2ccc(OC)cc2)c2cc(OCCCO)ccc2N1C(=O)c1ccc2ccccc2c1 (stereo not given in full) | -0.186 | 0.407 | -0.437 | -1.12 | -0.807 | 1.87 | -0.81 (inactive) | 1.08 | 0.383 | -0.0027 (inactive) | -0.555 | -0.562 (inactive) | -0.536 (inactive) | -0.804 (inactive) | 0.0914 (inactive) | -1.21 (inactive) | 0.174 (inactive) | -0.339 (inactive) | 0.186 | 0.202
8 | C=C(COC)/C(=C/C[C@@H](OC(C)=O)c1cccc(OCCO)c1)c1cnc2ccccc2c1 | 0.37 | 1.35 | -0.705 | -0.588 | -0.461 | 0.902 | -0.0217 (inactive) | 0.0629 | 0.627 | -0.736 (inactive) | -0.469 | -7.06 (inactive) | -0.732 (inactive) | -7.29 (inactive) | 0.203 (inactive) | 0.179 (inactive) | -0.672 (inactive) | -0.303 (inactive) | -0.311 | 0.133

— PubChem BioAssay
